Screening results as filed in PubChem BioAssay.
CYP2C19 activ: human CYP2C19 activators, primary screen, biochemical, luminescence. recombinant CYP2C19, luciferin-H EGE luminescence; hits give high values; 0 = fully inhibited enzyme, 1 = untreated enzyme. activation factor at 5 µM. 96,000 tested, under 10 active. AID 1025, 2008;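 active = activation factor of at least 2 at 5 µM in the primary screen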;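 note: 0 = wells with 2.5 mM tranylcypromine and 1 = vehicle-only wells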
CYP2C19 inh: blockers of cytochrome P450 2C19 activity – biochemical, luminescence, ADME assay, primary screen; P33261; CYP2C19 Supersomes, luciferin-H EGE luminescence, 30 min; inhibition, % at 5 µM; hit rate 21% among 96,000; AID 778, 2007;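 active = CYP2C19 inhibition above a set limit at 5 µM in the primary screen, cut at about 50% in these data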;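 note: plate controls were negative control wells for no effect and 2.5 mM tranylcypromine positive control for full effect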
CYP2C9 act: human CYP2C9 activators, primary screen, biochemical, luminescence; Cytochrome P450 2C9 (Homo sapiens), P11712; recombinant CYP2C9, luciferin-H conversion; hits give high values; factor 1 = untreated enzyme, 0 = blocked; activation factor at 5 µM; hit rate 1.4% among 96,000;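 active = activation factor of 2 or more for CYP2C9 at a 5 µM dose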;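 note: 0 = sulfaphenazole-blocked wells and 1 = vehicle-only wells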
Target sequence (P11712 whole entry, looked up): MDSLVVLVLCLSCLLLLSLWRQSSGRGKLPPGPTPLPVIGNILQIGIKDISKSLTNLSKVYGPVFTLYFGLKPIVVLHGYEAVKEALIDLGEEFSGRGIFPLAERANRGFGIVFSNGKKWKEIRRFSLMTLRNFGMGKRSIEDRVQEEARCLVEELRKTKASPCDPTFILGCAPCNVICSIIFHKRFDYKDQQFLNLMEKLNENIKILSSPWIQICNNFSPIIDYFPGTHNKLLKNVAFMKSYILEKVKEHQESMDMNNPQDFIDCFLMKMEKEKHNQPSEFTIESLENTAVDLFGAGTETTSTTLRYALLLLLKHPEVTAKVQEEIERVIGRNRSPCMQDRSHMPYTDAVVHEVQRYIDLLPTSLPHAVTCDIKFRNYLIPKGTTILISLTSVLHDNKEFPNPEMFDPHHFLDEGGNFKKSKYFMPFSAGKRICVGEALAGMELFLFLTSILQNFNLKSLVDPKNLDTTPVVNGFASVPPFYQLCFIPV
CYP2C9 inhib: blockers of cytochrome P450 2C9 activity – biochemical, luminescence, ADME assay, primary screen | CYP2C9 Supersomes, luciferin-H conversion | inhibition, % at 5 µM | AID 777, 2007 | P11712 | hit rate 20% among 96,000;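 active = blocking of liver enzyme CYP2C9 beyond about 50% at 5 µM, limit read from the data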
PLAP act: PLAP enzyme activators, biochemical, luminescence, HTS; Alkaline phosphatase, placental type (Homo sapiens), P05187; purified PLAP enzyme, luminescent substrate read-out; hits give high values; activation fold at 20 µM; hit rate 1.2% among 96,000; AID 696, 2007; in the data active = activation fold above about 2
Active calls of the source: *. Rows were chosen to be rich in hits. Some 31% of all compounds tested hit in one or more screens of this group.

SMILES	CYP2C19 activ	CYP2C19 inh	CYP2C9 act	CYP2C9 inhib	PLAP act
Cc1ccc(-c2nn(C)c(=O)c3ccccc23)cc1CNC(=O)Cn1nc(-c2ccccc2)c2ccccc2c1=O	0.9	9	0.9	14	1.1
FC(F)(F)c1ccc(CN2CCCCCC2)cc1	0.5	53*	0.8	18	1
O=S(=O)(c1ccc(Oc2ccc(Cl)cc2)c(S(=O)(=O)N2CCCCC2)c1)N1CCCCC1	0.9	8	0.6	39	1.1
COC(=O)c1ccc(NCCc2csc(-c3ccc(C)cc3)n2)c([N+](=O)[O-])c1	0.5	52*	0.4	60*	1
O=[N+]([O-])c1cccc(/C=C/c2nc3ccc([N+](=O)[O-])cc3[nH]2)c1	0.9	9	1	4	0.9
CCCC1(C)Nc2ccccc2-c2nc3ccccc3n21 (stereo not drawn)	0.4	64*	0.4	59*	1
Cc1ccc([N+](=O)[O-])cc1N/C=C1\CCc2ccccc2C1=O	1.1	-9	1	0	1
COc1ccc(C(C(=O)NC2CCCCC2)N(C(=O)c2sc(C)nc2C)c2ccc(C(C)=O)cc2)cc1 (stereo not drawn)	0.9	5	0.9	5	1.3
COc1ccc(NS(=O)(=O)c2ccc(OC)c(N(C)S(=O)(=O)c3ccc(Cl)cc3)c2)cc1	0.7	33	0.4	61*	1.3
N#CCCN(Cc1cccnc1)S(=O)(=O)c1ccc(S(=O)(=O)NC2CCCCC2)cc1	0.4	59*	0.6	40	1.1
COc1ccc2oc(C(F)(F)C(F)F)cc(=O)c2c1	0.5	54*	0.7	33	1.1
CC1CCOC2(O1)C(=O)N(CN1CCN(c3ccccc3F)CC1)c1ccccc12 (stereo not drawn)	1	0	1.2	-16	0.8
O=C1c2ccccc2C(=O)N1CCn1nc(Cl)nc1Cl	0.7	27	1.1	-9	1.3
COc1cc2c(cc1OC)C(c1cccnc1)CC(=O)N2 (stereo not drawn)	1	-4	0.9	7	0.9
CCOC(=O)c1[nH]c(C)c(CN(Cc2ccco2)C(=O)C(F)(F)F)c1C	1	-3	0.8	18	1
CC(=O)Nc1ccccc1Sc1ccccc1	0.2	79*	0.8	20	0.9
CCCc1nnc(NC(=O)CC(=O)Nc2ccccc2C(=O)O)s1	0.8	16	1.1	-12	1.2
COc1ccc(C(=O)Cn2c(=O)c(CCC(=O)O)nn3c4ccccc4nc23)cc1OC	1.1	-13	1.1	-9	1.3
CN(C)S(=O)(=O)N1CCN(c2ccc(Cl)cc2)CC1	0.4	63*	0.7	30	1
c1cc(CNc2ccc(N3CCOCC3)cc2)ccn1	0.8	24	0.7	31	0.9
COc1ccc(/C=C/C(=O)N(C(C)C)C(C)C)cc1Br	0.4	60*	1.1	-12	1.3
CCCN1Cc2cccc(C(=O)Nc3ccc4c(c3)OCCO4)c2C1=O	0.2	81*	0.1	92*	1.5
O=C(CN(CC1CCCO1)S(=O)(=O)c1ccc(S(=O)(=O)NCC2CCCO2)cc1)Nc1ccccc1 (stereo not drawn)	0.6	39	0.1	90*	1
CCc1ccccc1SCc1noc(C(=O)NCC2CCCO2)c1C(=O)O (stereo not drawn)	0.8	22	1	1	1.1
CSc1nc2ccc(Nc3nc(N4CCOCC4)nc(N4CCOCC4)n3)cc2s1	0.5	49	0.8	15	1.1
SMILES	CYP2C19 activ	CYP2C19 inh	CYP2C9 act	CYP2C9 inhib	PLAP act
c1ccc(Cn2ncc3c(NCc4ccco4)ncnc32)cc1	0.8	19	1.1	-6	1
CCCC1(C)SC(NC(C)=O)=NN1C(C)=O (stereo not drawn)	1	-4	1.2	-18	1
O=S(=O)(c1cccc(C(F)(F)F)c1)N(CCCN1CCOCC1)Cc1cccs1	0.4	64*	0.8	21	1.4
CC(C)NC(=O)c1ccccc1NC(=O)CN(c1ccc2c(c1)OCO2)S(C)(=O)=O	0.5	45	0.2	82*	0.9
COc1ccc(N2C(=O)CCC2(C#N)c2ccc(Br)cc2)cc1 (stereo not drawn)	0.4	57*	0.9	9	1.4
COc1cccc(NC(=O)CSc2nc3ccccc3c(=O)n2CCCC(=O)N2CCCC2)c1	0.3	72*	0.1	88*	1.3
CCOC(=O)c1c(NC(=O)CSc2nnc(-c3ccccc3C)n2C)sc(C(C)=O)c1C	0.2	84*	0.1	95*	1.6
